Measured values reported in PubChem BioAssay (Tox21).
“And” between values parts separate entries of the source, which are not always exact repeats. Equal values may be shown once. Records with an inconclusive call do not appear. Some compounds were tested as several samples or in several runs, with calls that do not always agree. The source made the active and inactive calls. Unless noted, calls come from the whole dose curve.

Assays:
[1] = Nuclear factor erythroid 2-related factor 2/antioxidant responsive element (Nrf2/ARE) small molecule agonists: qHTS cell viability counter screen in human keratinocytes (AID 1919968; active = well fitted curve in the direction sought with a large enough effect in the repeat runs; an effect the other way counts as inactive or inconclusive; note: nearly all actives have a fitted effect of over 55% in size)
Procedure, shortened: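 Stably transfected HaCaT (KeratinoSens), 1,500/well. Test agents in DMSO were applied for 23 h, 37 C/5% CO2. CellTiter-Fluor was incubated 1 h before the fluorescence read.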

[2] = Nuclear factor erythroid 2-related factor 2/antioxidant responsive element (Nrf2/ARE) small molecule agonists: luciferase reporter gene qHTS assay in human keratinocytes (AID 1919969); note: nearly all actives have a fitted effect of over 35% in size; note: potency is the fitted concentration of half-maximal effect
[3] = target: Gonadotropin-releasing hormone receptor (Homo sapiens) (UniProt P30968); assay: Human gonadotropin-releasing hormone receptor (GnRHR) small molecule agonists, calcium flux assay in GnRHR-HEK293 cells (AID 1920063); note: nearly all actives have a fitted effect of over 35% in size
Procedure, shortened: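 Stable human GnRHR HEK293 line. 18 h plating, then calcium dye for 1 h at 37 C. Agonist-mode compound addition from DMSO stocks; fluorescence monitored 3 min.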

[4] = target: KiSS-1 receptor (Homo sapiens) (UniProt Q969F8); assay: Human kisspeptin (KISS1R) small molecule agonists, calcium flux assay in KISS1R-HEK293 cells (AID 1920064; active = well fitted curve in the direction sought with a large enough effect in the repeat runs; an effect the other way counts as inactive or inconclusive)
Procedure, shortened: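 After overnight (18 h) culture at 37 C/5% CO2, human KISS1R-HEK293 cells received calcium dye for 1 h, then test compound; emission at 540 nm (excitation 480 nm) was tracked for 3 min.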

[5] = G protein-coupled receptor (GPCR) small molecule agonists, calcium flux assay: HEK293 wild type cell line counter screen (AID 1920065)
Procedure, shortened: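 Following 18 h incubation at 37 C/5% CO2, plates got calcium dye for 1 h; compounds, ATP or DMSO were then pinned in and fluorescence followed kinetically (480/540 nm).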

[6] = p53 small molecule agonists, cell-based qHTS assay with human liver microsomes (AID 1963577)
Procedure, shortened: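 Compounds act here after metabolic activation: human liver microsomes and NADPH, both at 0.5 mg/mL final, were co-added to p53RE-bla cells. Incubation ran 16 h at 37 C, followed by LiveBLAzer detection.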

[7] = p53 small molecule agonists, cell-based qHTS assay with rat liver microsomes (AID 1963578)
Procedure, shortened: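 Read-out is beta-lactamase reporter fluorescence (LiveBLAzer, 2 h, room temperature, dark) in p53RE-bla cells treated 16 h at 37 C with compound, rat liver microsomes and NADPH, both 0.5 mg/mL final.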

[8] = p53 small molecule agonists, cell-based qHTS assay with rat liver microsomes: qHTS cell viability counter screen (AID 1963580); note: nearly all actives have a fitted effect of over 45% in size
Procedure, shortened: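 Cytotoxicity counter screen: intracellular ATP read by CellTiter-Glo luminescence in the p53 reporter wells. HCT-116 p53RE-bla cells were treated for 16 h at 37 C alongside rat liver microsomes and NADPH, each 0.5 mg/mL final.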

[9] = p53 small molecule agonists, cell-based qHTS assay: qHTS cell viability counter screen (AID 1963581); note: nearly all actives have a fitted effect of over 45% in size; note: potency is the fitted concentration of half-maximal effect
Procedure, shortened: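 qHTS counter screen: 16 h compound exposure at 37 C of p53RE-bla HCT-116 cells (4,000 per well, seeded 5 h prior), cell viability by ATP luminescence.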

[10] = p53 small molecule agonists, cell-based qHTS assay (AID 1963582; active = well fitted activation curve with a large enough effect in the signal ratio in the repeat runs, not every such curve was filed as active; the % refers to the signal ratio)
Procedure, shortened: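 Measured: fluorescence from cleaved LiveBLAzer substrate. System: p53RE-bla cells, 16 h compound treatment at 37 C, 2 h substrate step at room temperature.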

[11] = target: 5-hydroxytryptamine receptor 2A (Homo sapiens) (UniProt P28223); assay: 5-hydroxytryptamine receptor 2A (HTR2A) small molecule antagonists, cell-based qHTS assay (AID 1963586); note: nearly all actives have a fitted effect of over 45% in size
Procedure, shortened: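 CHO cells stably expressing human HTR2A were plated for 18 h at 37 C, then loaded with calcium dye for 1 h. Compounds were preincubated 5 min at room temperature before DOI (4 nM solution) was added. Kinetic fluorescence was read for 3 min.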

[12] = target: 5-hydroxytryptamine receptor 2A (Homo sapiens) (UniProt P28223); assay: 5-hydroxytryptamine receptor 2A (HTR2A) small molecule agonists, cell-based qHTS assay (AID 1963587); note: nearly all actives have a fitted effect of over 30% in size
Procedure, shortened: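 Kinetic calcium-flux fluorescence (2 min, 1 sec intervals) after compound addition in agonist mode. HTR2A-CHO cells were cultured 18 h, then dye-loaded 1 h at 37 C.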

[13] = target: Muscarinic acetylcholine receptor M1 (Homo sapiens) (UniProt P11229); assay: Cholinergic receptor muscarinic 1 (CHRM1) small molecule antagonists, cell-based qHTS assay (AID 1963588); note: nearly all actives have a fitted effect of over 40% in size
Procedure, shortened: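 Compounds were tested at 15 concentrations in three independent runs. Dye-loaded CHRM1-CHO cells were exposed 5 min at room temperature before stimulation by acetylcholine added at 50nM. Intracellular calcium was read kinetically on FDSS for 3 min.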

[14] = target: Muscarinic acetylcholine receptor M1 (Homo sapiens) (UniProt P11229); assay: Cholinergic receptor muscarinic 1 (CHRM1) small molecule agonists, cell-based qHTS assay (AID 1963589); note: nearly all actives have a fitted effect of over 35% in size
Procedure, shortened: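 Kinetic fluorescence (1 s intervals) of calcium-sensitive dye in human M1 CHO cells after compound addition; cells pre-incubated 18 h at 37 C/5% CO2 and dye-loaded 1 h.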

[15] = cAMP Responsive Elements (CRE) small molecule agonists, cell-based qHTS assay (AID 1963590)
Procedure, shortened: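 Test agents in DMSO were incubated 3 h at 37 C/5% CO2 with CRE-bla HEK 293T cells seeded 18 h earlier; LiveBLAzer B/G FRET substrate was added and read after 2 h at room temperature.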

[16] = cAMP Responsive Elements (CRE) small molecule antagonists, cell-based qHTS assay (AID 1963591; active = well fitted inhibition curve with a large enough effect in the signal ratio in the repeat runs, not every such curve was filed as active; the % refers to the signal ratio)
Procedure, shortened: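 Reporter line CRE-bla HEK 293T in dialyzed-FBS DMEM; cells preincubated 18 h, treated 3 h with compound plus NKH477 (0.25 uM final); LiveBLAzer FRET, 2 h RT.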

[17] = target: Beta-2 adrenergic receptor (Homo sapiens) (UniProt P07550); assay: Adrenergic beta2 receptor (ADRB2) small molecule antagonists, cell-based qHTS assay (AID 1963592); note: series mostly up to about 92 µM; nearly all actives have a fitted effect of over 50% in size
Procedure, shortened: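 Assay format: CHO-ADRB2 cells, 18-20hr seeding at 37C/5% CO2, then compound plus 1nM isoproterenol agonist mix for 0.5hr RT. Homogeneous time-resolved fluorescence cAMP detection after 1hr, expressed as 665/615 nm ratio.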

[18] = target: D(2) dopamine receptor (Homo sapiens) (UniProt P14416); assay: Dopamine D2 receptor (DRD2) small molecule agonists, cell-based qHTS assay (AID 1963594); note: nearly all actives have a fitted effect of over 35% in size
Procedure, shortened: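 cAMP accumulation in DRD2-HEK293 cells measured by HTRF after 1 h detection; compounds added 10 min before NKH477 (200nM […]) forskolin-analogue stimulation, 30 min at room temperature, with Ro20-1724 present at 0.1 mM final.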

[19] = target: D(2) dopamine receptor (Homo sapiens) (UniProt P14416); assay: Dopamine D2 receptor (DRD2) small molecule antagonists, cell-based qHTS assay (AID 1963595; active = well fitted inhibition curve with a large enough effect in the signal ratio in the repeat runs, with a control signal flat; the % refers to the signal ratio)
Procedure, shortened: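 HEK293 cells stably expressing DRD2 were preincubated with 0.1 mM Ro20-1724, then with compound for 10 min at room temperature. Cells were stimulated with 200 nM NKH477 plus 12 nM quinpirole for 30 min, and cAMP was read by HTRF.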

[20] = p53 small molecule agonists, cell-based qHTS assay with human liver microsomes: qHTS cell viability counter screen (AID 1963579); note: nearly all actives have a fitted effect of over 45% in size
Procedure, shortened: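 Cells carrying the p53 response-element beta-lactamase reporter are treated for 16 h at 37 C with test compounds in the presence of human liver microsomes and NADPH (both 0.5 mg/mL final); ATP-based CellTiter-Glo luminescence then reports viability.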

Measured: Potency

5-hydroxytryptamine receptor 2A (Homo sapiens), sequence (P28223 whole entry, looked up): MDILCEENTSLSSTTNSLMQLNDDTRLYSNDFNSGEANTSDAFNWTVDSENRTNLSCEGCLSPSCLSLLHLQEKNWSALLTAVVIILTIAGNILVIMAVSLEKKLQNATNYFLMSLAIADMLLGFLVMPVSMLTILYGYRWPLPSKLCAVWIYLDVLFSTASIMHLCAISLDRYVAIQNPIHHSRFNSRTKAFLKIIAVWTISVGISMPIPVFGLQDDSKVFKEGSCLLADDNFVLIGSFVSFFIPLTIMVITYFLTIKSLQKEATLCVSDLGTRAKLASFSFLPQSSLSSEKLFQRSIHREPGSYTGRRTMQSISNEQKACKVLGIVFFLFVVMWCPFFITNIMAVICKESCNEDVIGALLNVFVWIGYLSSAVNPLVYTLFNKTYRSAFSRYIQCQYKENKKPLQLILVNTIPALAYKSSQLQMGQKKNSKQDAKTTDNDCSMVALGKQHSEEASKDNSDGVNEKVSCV
D(2) dopamine receptor (Homo sapiens), sequence (P14416 whole entry, looked up): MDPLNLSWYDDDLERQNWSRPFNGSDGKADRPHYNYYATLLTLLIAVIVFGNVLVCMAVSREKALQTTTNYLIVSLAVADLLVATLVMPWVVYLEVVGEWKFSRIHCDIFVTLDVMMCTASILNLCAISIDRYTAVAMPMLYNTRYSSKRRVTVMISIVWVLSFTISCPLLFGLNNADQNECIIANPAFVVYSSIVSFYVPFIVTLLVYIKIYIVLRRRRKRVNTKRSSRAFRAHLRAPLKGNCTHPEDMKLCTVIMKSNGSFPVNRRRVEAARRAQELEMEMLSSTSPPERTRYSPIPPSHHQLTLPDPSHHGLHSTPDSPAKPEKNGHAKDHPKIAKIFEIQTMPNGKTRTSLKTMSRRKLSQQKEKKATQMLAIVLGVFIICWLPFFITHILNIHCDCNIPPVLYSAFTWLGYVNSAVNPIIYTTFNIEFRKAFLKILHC
Beta-2 adrenergic receptor (Homo sapiens), sequence (P07550 whole entry, looked up): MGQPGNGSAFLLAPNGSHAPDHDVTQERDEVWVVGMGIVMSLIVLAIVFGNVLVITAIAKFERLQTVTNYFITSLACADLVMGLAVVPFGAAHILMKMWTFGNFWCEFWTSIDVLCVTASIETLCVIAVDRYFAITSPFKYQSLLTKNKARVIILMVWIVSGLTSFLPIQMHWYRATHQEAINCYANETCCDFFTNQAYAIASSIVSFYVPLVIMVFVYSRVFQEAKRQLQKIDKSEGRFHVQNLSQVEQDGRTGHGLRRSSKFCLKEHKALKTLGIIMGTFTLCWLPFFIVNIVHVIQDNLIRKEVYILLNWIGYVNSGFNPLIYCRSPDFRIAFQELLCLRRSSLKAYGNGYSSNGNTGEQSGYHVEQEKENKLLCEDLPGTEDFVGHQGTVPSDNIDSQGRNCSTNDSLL
KiSS-1 receptor (Homo sapiens), sequence (Q969F8 whole entry, looked up): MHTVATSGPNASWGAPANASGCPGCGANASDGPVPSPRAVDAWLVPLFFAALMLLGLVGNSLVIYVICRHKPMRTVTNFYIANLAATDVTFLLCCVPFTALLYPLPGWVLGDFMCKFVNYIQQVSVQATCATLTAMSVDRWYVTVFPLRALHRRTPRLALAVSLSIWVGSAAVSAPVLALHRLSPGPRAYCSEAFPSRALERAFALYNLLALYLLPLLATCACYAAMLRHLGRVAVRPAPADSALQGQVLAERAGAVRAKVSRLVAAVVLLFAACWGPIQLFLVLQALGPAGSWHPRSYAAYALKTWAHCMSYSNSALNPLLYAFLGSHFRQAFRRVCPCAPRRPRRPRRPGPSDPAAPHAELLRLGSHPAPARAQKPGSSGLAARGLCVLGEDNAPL
Muscarinic acetylcholine receptor M1 (Homo sapiens), sequence (P11229 whole entry, looked up): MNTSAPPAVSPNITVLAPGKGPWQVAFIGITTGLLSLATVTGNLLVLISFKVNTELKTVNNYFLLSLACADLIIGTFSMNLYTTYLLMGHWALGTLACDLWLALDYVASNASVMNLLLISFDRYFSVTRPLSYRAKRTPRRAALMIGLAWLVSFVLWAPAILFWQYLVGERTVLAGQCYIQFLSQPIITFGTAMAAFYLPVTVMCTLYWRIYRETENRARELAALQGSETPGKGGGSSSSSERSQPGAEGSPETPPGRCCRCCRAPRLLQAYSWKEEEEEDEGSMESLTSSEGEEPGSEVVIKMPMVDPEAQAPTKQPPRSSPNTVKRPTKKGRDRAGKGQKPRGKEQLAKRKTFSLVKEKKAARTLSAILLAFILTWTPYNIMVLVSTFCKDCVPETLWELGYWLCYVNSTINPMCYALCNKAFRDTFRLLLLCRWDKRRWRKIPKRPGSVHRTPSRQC
Gonadotropin-releasing hormone receptor (Homo sapiens), sequence (P30968 whole entry, looked up): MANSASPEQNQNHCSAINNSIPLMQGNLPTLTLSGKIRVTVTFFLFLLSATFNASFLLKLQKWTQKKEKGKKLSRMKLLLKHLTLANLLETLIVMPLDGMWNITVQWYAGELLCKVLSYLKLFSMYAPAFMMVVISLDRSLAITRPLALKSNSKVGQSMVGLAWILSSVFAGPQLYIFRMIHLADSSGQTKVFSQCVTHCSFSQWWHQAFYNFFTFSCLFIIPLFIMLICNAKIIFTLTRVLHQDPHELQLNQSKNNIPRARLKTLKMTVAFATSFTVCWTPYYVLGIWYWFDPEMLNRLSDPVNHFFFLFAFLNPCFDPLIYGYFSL

CC(C)=CCO
not listed: [20]
inactive: all other assays above

CC(=O)CCC=C(C)C
not listed: [18] | [20]
inactive: all other assays above

C#CCN(C)Cc1ccccc1
not listed: [7]
inactive: all other assays above

CCCCOC(=O)c1ccc(N)cc1
not listed: [7] | [11] | [12] | [13] | [14] | [18]
inactive: all other assays above

O=c1[nH]c(=O)n([C@H]2C[C@H](O)[C@@H](CO)O2)cc1Br
not listed: [7] | [11] | [15]
inactive: all other assays above

CCCCC(CC)COC(=O)CCCCC(=O)OCC(CC)CCCC (stereo not drawn)
not listed: [7]
inactive: all other assays above

CC(C)=CCC/C(C)=C/CO
not listed: [7] | [11] | [12] | [13] | [14]
inactive: all other assays above

Nc1ccc(S(=O)(=O)c2ccc(N)cc2)cc1
inactive and 27.3 µM (active): [2]
not listed: [7] | [13]
inactive: all other assays above

O=C(O)Cc1cccc2ccccc12
not listed: [7] | [10] | [15]
inactive: all other assays above

CC(C)OP(=O)(CP(=O)(OC(C)C)OC(C)C)OC(C)C
not listed: [7]
inactive: all other assays above

CC(=O)OC(C)(C)C1CC=C(C)CC1 (stereo not drawn)
not listed: [7] | [16]
inactive: all other assays above

O=C(OCc1ccccc1)c1ccccc1O
active: [2] 48.2 µM and 54.5 µM | [9] 45.8 µM
not listed: [7] | [13] | [18]
inactive: all other assays above

Cc1cccc2n[nH]nc12
not listed: [7]
inactive: all other assays above

Cc1ccc([N+](=O)[O-])cc1S(=O)(=O)O
not listed: [7]
inactive: all other assays above
